Assay results: the OligoGym collection

These sequences were tested against PION (assay: pooled miR-30 sensor sort-seq; sequence = guide strand). Details: shRNA.
Further: reference of the scale not given here.

| Sequence | sensor-assay potency score (higher = more potent) |
| --- | --- |
| TAGTAGACTGAACTAAACTTGC | -0.883 |
| AACATACACACAAACTTCCTGT | 0.437 |
| TATAGTTCTGAAGCAGTCGCGT | -0.318 |
| TTTTCTTCTTTTCTACACCCTG | -0.629 |
| TTCTTTAGTAGACTGAACTAAA | -0.809 |
| TTAGTAGACTGAACTAAACTTG | -0.14 |
| TTTTCTAAAACATCTGCGCCGC | -0.387 |
| TTGAACATTAAGTAGGTGGAAG | -0.626 |
| TAACATACACACAAACTTCCTG | 0.883 |

What follows are sequences tested against PIP5K1B in the same assay as above. Details: shRNA.

| Sequence | sensor-assay potency score (higher = more potent) |
| --- | --- |
| TTTGAATAGAGTGTAGGCCTGT | 0.71 |
| TTGCATACAATACAGTCCGTAA | -1.09 |
| TCTAACTTCTTCATTAACCTAT | 0.135 |
| TTGAGGACACAATCTCCTGTGA | -0.569 |
| TTGGTCTATGAACAGAAACAGT | -1.55 |
| TTGAACTGGAAGGTAACCCTTT | 0.268 |
| TTAAATTCATGTAATAGCCTGG | 0.247 |
| TAATCCATGATCTTGAAGCTTT | -0.406 |
| TTCGCTTATACGTTGAGCCTTT | 0.43 |
| TTGCAGGAAATCTAAGTCCTTA | -0.188 |
| TTGACATCTTGAAAACTCTTAA | -0.776 |

Each sequence was assayed against PIP5KL1 in the same assay as above. Details: shRNA.

| Sequence | sensor-assay potency score (higher = more potent) |
| --- | --- |
| TTTGATGTCATACCTCTCGGAG | -0.872 |
| TACCTCTCGGAGATGCGGCCGG | -0.502 |
| TAATCCAGCACGTTGAGCTCCC | -0.232 |
| TATCAGGAGGCTGTAATCCAGC | -1.11 |
| TAGCGCAGTGTCTTCCACAGGT | 0.0204 |
| TATCCAGTTCCATCTGGCGGAG | -1.65 |
| TTGGGCTCTCGACTCTTCCGGG | -0.549 |
| TTGCGGAGCCCGTAGACTGTGG | -1.6 |
| TTGAGCTCCCGGAGGAAGGTGG | -0.608 |
| TTGATGTCATACCTCTCGGAGA | -1.04 |
| TTTGGGCTCTCGACTCTTCCGG | -0.891 |
| TGTCTTCCACAGGTGCTCCAGC | -0.631 |

The sequences below were run against PITPNM3 in the same assay as above. Details: shRNA.

| Sequence | sensor-assay potency score (higher = more potent) |
| --- | --- |
| TTGCGCAGGATCATGCGCGAGT | -0.913 |
| TTACGAAGCCACTTCTCCCGGG | -0.085 |
| TTTGATGAAGCACTCCTGCATG | -0.502 |
| TAGACAGAGATGTCCTTCGTGG | -0.052 |
| TTCCTCGCTGTCTTCGTGGATC | -1.05 |
| TATGTGATGCGACCACTGCTGT | -0.671 |
| TTGCTGAGACGCTTGCTGCTGG | -0.433 |
| TTCAGGTGAGAGACAAGCGAGA | -0.748 |
